# Assay results as given in publication PMC5540273 (PLoS ONE, 2017).
# Experiments:
# Conditions in all cases: concentration: 1 μM, replicates: in singlicate; n = 1
# ACVR1B = tested on: ACVR1B
# ACVR1 = tested on: ACVR1
# ACVR2A = tested on: ACVR2A
# ACVR2B = tested on: ACVR2B
# ACVRL1 = tested on: ACVRL1
# ADCK3 = tested on: T1, ADCK3
# T1 construct: gene CABC1
# ADCK4 = tested on: ADCK4
# AKT1 = tested on: AKT1
# AKT2 = tested on: AKT2
# AKT3 = tested on: AKT3
# ALK = tested on: ALK
# AMPK-alpha1 = tested on: T2, AMPK-alpha1
# T2 construct: gene PRKAA1
# AMPK-alpha2 = tested on: T3, AMPK-alpha2
# T3 construct: gene PRKAA2
# ANKK1 = tested on: ANKK1
# ARK5 = tested on: T4, ARK5
# T4 construct: gene NUAK1
# ASK1 = tested on: T5, ASK1
# T5 construct: gene MAP3K5
# ASK2 = tested on: T6, ASK2
# T6 construct: gene MAP3K6
# AURKA = tested on: AURKA
# AURKB = tested on: AURKB
# AURKC = tested on: AURKC
# 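Also: KINOMEscan kinase panel screen.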
SMILES,%Inh (ACVR1B),%Inh (ACVR1),%Inh (ACVR2A),%Inh (ACVR2B),%Inh (ACVRL1),%Inh (ADCK3),%Inh (ADCK4),%Inh (AKT1),%Inh (AKT2),%Inh (AKT3),%Inh (ALK),%Inh (AMPK-alpha1),%Inh (AMPK-alpha2),%Inh (ANKK1),%Inh (ARK5),%Inh (ASK1),%Inh (ASK2),%Inh (AURKA),%Inh (AURKB),%Inh (AURKC)
COc1cc(Nc2ccnc3ccc(C(F)(F)F)cc23)cc(OC)c1OC [GW577382],0%,67%,0%,0%,52%,86%,54%,0%,20%,0%,22%,0%,25%,12%,10%,6%,19%,49%,0%,7%
CN1C(=O)C(Nc2cc(Cl)c(O)c(Cl)c2)=C(c2ccc(Cl)cc2)C1=O [SB-404321],0%,0%,0%,0%,0%,3%,16%,0%,0%,0%,48%,0%,0%,0%,0%,0%,0%,0%,14%,0%
Cc1nc(N(C)[C@H]2CN(C(=O)CC#N)CC[C@H]2C)c2cc[nH]c2n1,8%,8%,15%,0%,5%,0%,0%,0%,1%,3%,0%,0%,0%,0%,0%,0%,0%,0%,0%,0%
COc1cc2nccc(Nc3ccc(OCc4ccc(NC(C)=O)cc4)cc3)c2cc1OC.Cl [GW440135],0%,25%,0%,1%,4%,15%,23%,6%,0%,0%,5%,15%,10%,0%,28%,3%,0%,0%,0%,0%
COC(=O)c1c(-c2ccccc2)c2cc(Br)ccc2c(=O)n1Cc1ccc(NC(=O)CCC(=O)O)cc1,0%,0%,0%,0%,0%,0%,0%,12%,11%,0%,52%,21%,22%,0%,0%,2%,0%,0%,9%,0%
COc1cc2ncn(-c3cc(OCc4ccncc4Br)c(C(N)=O)s3)c2cc1OC [GW854278],9%,5%,8%,2%,0%,15%,0%,0%,0%,0%,0%,7%,0%,5%,0%,6%,6%,0%,20%,20%
Nc1ncnc2c1ncn2-c1cccc2ccccc12 [SKF-97184],0%,0%,0%,0%,26%,0%,52%,8%,0%,0%,0%,0%,21%,0%,0%,0%,0%,0%,28%,0%
CCC(=O)c1c(-c2ccccc2)c2cc(Cl)ccc2c(=O)n1Cc1ccc(C(=O)O)cc1,0%,11%,0%,0%,0%,0%,0%,0%,0%,0%,0%,0%,0%,0%,6%,0%,0%,0%,19%,0%
COC(=O)c1c(-c2ccccc2)c2cc(C)ccc2c(=O)n1Cc1ccccc1,0%,0%,7%,0%,0%,0%,0%,0%,3%,0%,0%,0%,0%,0%,4%,0%,0%,0%,9%,0%
FC(F)(F)c1ccc(-c2ncn(CCCN3CCOCC3)c2-c2ccncc2)cc1 [SB-217780],10%,0%,0%,0%,4%,1%,8%,0%,0%,28%,0%,9%,4%,0%,0%,0%,0%,0%,0%,27%
Nc1ncnc2c1ncn2-c1ccc(Cl)cc1 [AH2635],0%,3%,0%,16%,0%,24%,33%,0%,0%,0%,0%,0%,0%,0%,0%,0%,0%,0%,0%,17%
